# Data: the supplement of paper PMC9023506
# Counter-ions that a name gives are not always drawn.
# How the values were obtained:
# Conditions in all cases: 10 µM; exposure time: 3 h pre-incubation + 3 h imaging
# [1] = test system: Danio rerio larvae (5 dpf); experiment: habituation to 1-s acoustic pulses, difference vs DMSO (percentage points (treated minus DMSO)); higher = more of the behaviour than the DMSO vehicle control
# Procedure, shortened: (§1)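 5-dpf wild-type zebrafish larvae in 96-well ProxiPlates were exposed to library drugs at 10 µM (diluted 1000× from DMSO stocks into egg water). There were 48 larvae per drug, exposed 3 h before and 3 h during imaging at 28.5 °C. Images taken every 6 s covered a 3-h program of rest, moving coloured lines and acoustic pulses, and an ImageJ macro scored movement and upper-half location. Each behaviour score is the treated-group mean minus the DMSO vehicle mean, in percentage points.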
# [2] = test system: Danio rerio larvae (5 dpf); experiment: startle response to 20-s acoustic pulses, difference vs DMSO (percentage points (treated minus DMSO)); higher = more of the behaviour than the DMSO vehicle control
# Procedure, shortened: as §1
# [3] = test system: Danio rerio larvae (5 dpf); experiment: excitability to 1-s acoustic pulses, difference vs DMSO (percentage points (treated minus DMSO)); higher = more of the behaviour than the DMSO vehicle control
# Procedure, shortened: as §1
# [4] = test system: Danio rerio larvae (5 dpf); experiment: activity during period 15 (no stimuli), difference vs DMSO (percentage points (treated minus DMSO)); higher = more of the behaviour than the DMSO vehicle control
# Procedure, shortened: as §1
# [5] = test system: Danio rerio larvae (5 dpf); experiment: optomotor response to green moving lines, difference vs DMSO (percentage points (treated minus DMSO)); higher = more of the behaviour than the DMSO vehicle control
# Procedure, shortened: as §1
# [6] = test system: Danio rerio larvae (5 dpf); experiment: optomotor response to fast red moving lines, difference vs DMSO (percentage points (treated minus DMSO)); higher = more of the behaviour than the DMSO vehicle control
# Procedure, shortened: as §1
structure (smiles),measurement,setting,value
O=C(O)C[C@H](O)C[C@H](O)/C=C/c1c(C2CC2)nc2ccccc2c1-c1ccc(F)cc1 [Pitavastatin calcium],habituation to 1-s acoustic pulses,[1],-6.74
same,startle response to 20-s acoustic pulses,[2],1.52
CC(=O)Nc1ccc(O)cc1 [Acetaminophen],excitability to 1-s acoustic pulses,[3],-2.54
CCOC(=O)[C@H](CCc1ccccc1)N[C@@H](C)C(=O)N1[C@H](C(=O)O)C[C@@H]2CCC[C@@H]21 [Ramipril],startle response to 20-s acoustic pulses,[2],-1.54
CCOC(=O)N1CCC(=C2c3ccc(Cl)cc3CCc3cccnc32)CC1 [Loratidine],excitability to 1-s acoustic pulses,[3],-6.95
same,activity during period 15,[4],-25
NS(=O)(=O)c1cc2c(cc1Cl)NC(C1CC3C=CC1C3)NS2(=O)=O (stereo not given) [Cyclothiazide],habituation to 1-s acoustic pulses,[1],2.19
same,startle response to 20-s acoustic pulses,[2],-0.96
CN(C)CCc1c[nH]c2ccc(C[C@H]3COC(=O)N3)cc12 [Zolmitriptan],startle response to 20-s acoustic pulses,[2],2.21
CCOc1nc2cccc(C(=O)O)c2n1Cc1ccc(-c2ccccc2-c2nnn[nH]2)cc1 [Candesartan],activity during period 15,[4],-1.51
same,startle response to 20-s acoustic pulses,[2],10.6
CN1CC2c3ccccc3Oc3ccc(Cl)cc3C2C1 (stereo not given) [Asenapine maleate],habituation to 1-s acoustic pulses,[1],-9.25
same,excitability to 1-s acoustic pulses,[3],15
same,optomotor response to green moving lines,[5],-9.85
same,startle response to 20-s acoustic pulses,[2],-6.44
COc1ccc([C@@H]2Sc3ccccc3N(CCN(C)C)C(=O)[C@@H]2OC(C)=O)cc1 [Diltiazem hydrochloride],excitability to 1-s acoustic pulses,[3],1.38
CCCCCCCN(CC)CCCC(O)c1ccc(NS(C)(=O)=O)cc1 (stereo not given) [Ibutilide hemifumarate],activity during period 15,[4],-10
same,optomotor response,[6],3.06
COc1cc2ncnc(Nc3ccc(F)c(Cl)c3)c2cc1OCCCN1CCOCC1 [Iressa],activity during period 15,[4],-0.986
Cc1ccccc1C(=O)Nc1ccc(C(=O)N2CCCC(O)c3cc(Cl)ccc32)c(C)c1 (stereo not given) [Tolvaptan],habituation to 1-s acoustic pulses,[1],1.17
same,excitability to 1-s acoustic pulses,[3],6.31
same,optomotor response to green moving lines,[5],10.3
same,startle response to 20-s acoustic pulses,[2],3.71
N#Cc1ccc(C(c2ccc(C#N)cc2)n2cncn2)cc1 [Letrozole],habituation to 1-s acoustic pulses,[1],2.44
CCC(C)(C)C(=O)O[C@H]1C[C@@H](C)C=C2C=C[C@H](C)[C@H](CC[C@@H]3C[C@@H](O)CC(=O)O3)[C@H]21 [Simvastatin],optomotor response,[6],-13.2
